# Shiga toxin inh: A qHTS for Small Molecule Inhibitors of Shiga Toxin | Vero cells, Shiga toxin protein synthesis inhibition reporter | inhibition, % at 38.7 µM | hit rate 9.2% among 290,000 | AID 2315, 2010; in the data active = inhibition mostly above about 28%, no sharp cut-off; inactive = mostly below about 43%; note: 0% is about no effect
# Cycloheximide cs: Cycloheximide Counterscreen for Small Molecule Inhibitors of Shiga Toxin. max response, %. hit rate 12% among 300,000. cell reporter, cycloheximide protein synthesis inhibition counterscreen. AID 2314, 2010; in the data active = max response mostly above about 13%, no sharp cut-off; inactive = mostly below about 14%; note: read at 38.3 µM for the half of the compounds with a filed dose; 0% is about no effect
# Marburg entry inh: qHTS for inhibitors of binding or entry into cells for Marburg Virus; Marburg virus pseudotyped entry inhibition, cell reporter; Potency, µM (top dose mostly 37.8 µM), inactives show at the top dose activity change, negative = inhibition, usual class: inhibitors; hit rate 1.8% among 300,000; AID 540276, 2011; calls by dose curve; tested in HEK293 cells; note: potency is the fitted concentration of half-maximal effect; % is set by controls: 0 for no effect and ±100 for the full control effect
# LASV entry inh: qHTS for Inhibitors of binding or entry into cells for Lassa Virus | Lassa virus pseudotype entry inhibition, cell reporter | AID 540256, 2011 | hit rate 1.2% among 300,000 | Potency, µM (series often up to 37.9 µM), for the others: at the highest dose activity change, negative = inhibition, hits mostly inhibitors; calls by dose curve; tested in HEK293 cells; note: potency is the fitted concentration of half-maximal effect; % is set by controls: 0 for no effect and ±100 for the full control effect; nearly all actives have a fitted effect of over 50% in size
# Starred values were filed as active, the others as inactive; u = inconclusive; x = no result shown; [ ] = another dose, or the depositor's remark. Rows were chosen to be rich in hits. Some 12% of all compounds tested hit in one or more screens of this group.
SMILES,Shiga toxin inh,Cycloheximide cs,Marburg entry inh,LASV entry inh
CCCCN(C(=O)Cc1ccc2c(c1)OCCO2)c1c(N)n(CC(C)C)c(=O)[nH]c1=O,x,x,14%,-1%
CC(C)(C)c1ccc(CN2N=Nc3ccccc3S2(=O)=O)cc1,9,6,u,11µM*
CCOC(=O)/C(C#N)=C(C)/C=C1\Sc2ccccc2N1CC,-6,13,u,20%
CCOc1ccc(NS(=O)(=O)c2ccc(NC(=O)C3CCCO3)cc2)cc1 (stereo not given),-21,23,-23%,8.9µM*
C[n+]1c(/C=C/c2ccc(O)cc2)ccc2ccccc21,64*,50*,u,17%
CCc1ccc2[nH]c(=O)c(C(c3nnnn3CC3CCCO3)N3CCCc4ccccc43)cc2c1 (stereo not given),-10,9,9.2µM*,-25%
CCNC(=O)N1CCCC(C(=O)c2ccc3cc(OC)ccc3c2)C1 (stereo not given),26,20*,5%[46.1 µM],-3%
O=C(CSc1ccc(F)cc1)Nc1ccccc1Br,66,33*,4%,0%
O=C(COC(=O)CC1SC(N2CCCC2)=NC1=O)Nc1ccc(Br)cc1 (stereo not given),x,x,1%,15%
Fc1ccc(-c2ccc(CNCc3ccccn3)o2)cc1,x,25*,-10%,u
CCn1c2ccccc2c2nc3cc(C(=O)O)ccc3nc21,126*,35*,-30%[46.1 µM],-20%
O=C(CN1C(=O)c2cccnc2Oc2ccc(Cl)cc21)NC1CCCC1,-5,2,-22%[46.1 µM],u
C=CCOC(=O)N[C@H](c1ccc(-c2ccccc2)cc1)[C@H](C)C=CCC(=O)OC,x,x,-4%[14.2 µM],u
O=C(COc1ccc2ccc(=O)oc2c1)Nc1ccc(CCO)cc1,33,-2,x,x
CCOc1ccc(N2C(=O)C3=C(C(c4ccc(Cl)cc4)=NCCN3)C2c2cccnc2)cc1 (stereo not given),-20,-2,11µM*,u
CN(C)c1ccc(/C=C2\N=C(C(C)(C)C)OC2=O)cc1,-1,7,x,x
O=C(O)c1ccc(CSc2nc3ccccc3o2)cc1,26,-3,-16%,-3%
CCOC(=O)Cc1csc(N/N=C\c2ccccc2OC)n1,50*,24*,x,x
COc1ccc(/C=N/OC(=O)Nc2ccccc2OC)cc1,94*,42*,u,u
COc1ccc(C(NC(=O)/C=C/c2ccco2)c2ccc(OC)c(OC)c2)cc1 (stereo not given),85*,42*,u,-24%
NC(N)=Nc1nc2ccc([N+](=O)[O-])cc2[nH]1,24,9.4*,x,x
Cn1cccc1C(=O)C(=O)Nc1cc(Cl)cc(Cl)c1,23,8,u,u
Cc1cccc2cc(CN(CCN(C)C)C(=S)Nc3ccccc3)c(=O)[nH]c12,-1,2,u,8%
O=C(Nc1ccccc1)n1ccc(-c2ccc(-n3ccnc3)cc2)n1,40*,43*,x,x
COCC(=O)NC1(c2nnnn2CCOC(=O)Nc2ccc(Cl)cc2)CCCCC1,38,17,4%[46.1 µM],-7%
SMILES,Shiga toxin inh,Cycloheximide cs,Marburg entry inh,LASV entry inh
CC(=O)Nc1ccc(NC(=O)CSC2=NCCS2)cc1,3,-3,22%,3%
O=C(CCN1CCc2ccccc21)c1ccc2c(c1)OCCO2,34,26*,u,-23%
O=[N+]([O-])c1ccc(/C=C/c2nc3ccc([N+](=O)[O-])cc3[nH]2)cc1,91*,33*,-19%,u
O=C(Nc1cccc(Cl)c1)c1c(O)c2c(n(Cc3ccco3)c1=O)CCCC2,57,31*,14%,u
Nc1ccc2nc(SCC(=O)c3ccccc3)sc2c1,68*,45*,24%,u
N#Cc1c(C(F)(F)F)cc(Cc2ccccc2)nc1SCC(=O)NCC(=O)O,x,x,-11%,-6%
O=C(NCc1ccccc1)c1ccc(CSc2ccccc2)o1,14,8,-3%[46.1 µM],u
COc1ccc(NC(=O)CS(=O)CC(=O)Nc2ccc(OC)c(OC)c2)cc1 (stereo not given),3,1,17%,45%
COc1cc(NC(=O)CSc2nc(C)cs2)cc(OC)c1,5,9,u,18%
CN(C)c1ccc(NC(=O)Cc2ccccc2)c2ccccc12,33,15*,u,3%[46.1 µM]
Cc1cccc2nc(CSc3nc4[nH]ncc4c(=O)n3-c3ccccc3Cl)cc(=O)n12,47,14*,u,-17%
C=CCn1c(O)c(C(C)=Nc2cccc(C(=O)O)c2)c(=O)[nH]c1=O,62*,29*,13%[46.1 µM],17%[46.1 µM]
C=CCNC(=S)NNC(=O)COc1ccc(Cl)cc1Cl,21,11,u,0%
COc1ccc(-c2noc(-c3ccc(N4CCCC4)c([N+](=O)[O-])c3)n2)cc1OC,x,x,3%[46.1 µM],5%[46.1 µM]
